Measured values taken from PubChem BioAssay (Tox21).
The source made the active and inactive calls. Calls follow the shape of the dose curve; as a rule, active = well fitted curve in the direction sought with a large enough effect in the repeat runs; inconclusive = weak or mixed curves; inactive = flat fitted curve, though single readings scatter.

experiment: qHTS assay to test for compound auto fluorescence at 590 nm (red) in HEK293 cells (AID 720679); details: red autofluorescence 540/590 nm; series mostly up to 91.3 µM; fluorescence, % of fluorescent control: at the top concentration
How it was run: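 Red channel, Ex/Em 540/590nm; signal expressed as equivalency to Rose Bengal sodium. HEK293, 2,000 cells/well, 10% dialyzed FBS; 23 nL compound pinned after 4-5 hr attachment; overnight 37C/5% CO2 before reading.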
% is scaled to controls: 0 for no effect and ±100 for the full control effect.

Compound	fluorescence, % of fluorescent control	outcome
CCOC(=O)C(C)(C)C	0.234% (inactive)	–
CCCCC(CC)C(=O)OC(C)C (stereo not given)	-0.642% (inactive)	–
CCCCC[Si](OCC)(OCC)OCC	-0.793% (inactive)	–
CCCCC(=O)N(C)C	-0.826% (inactive)	–
C[CH2][Ge]([Cl])([CH2]C)[CH2]C	-0.826% [at 95.7 µM] (inactive)	–
Cc1nc([N+](=O)[O-])cn1-c1ccc([N+](=O)[O-])cc1	0.0252% [at 46 µM] (inactive)	–
Cc1cccc(Nc2ccncc2S(=O)(=O)NC(=O)NC(C)C)c1	0.875% [at 18.6 µM] (inactive)	–
N#CCCOCCOCCC#N	0.224% (inactive)	–
CC(C)COC(=O)CCCCC(=O)OCC(C)C	-0.193% (inactive)	–
CCc1nccnc1C	0.0629% (inactive)	–
Cc1ncc([N+](=O)[O-])n1CC(O)CCl (stereo not given)	-0.364% [at 18.6 µM] (inactive)	–
CCOc1ccc(NC(=O)OC(C)C)cc1OCC	-0.0395% (inactive)	–
COc1cccc2sc(N)nc12	-0.413% (inactive)	–
C[C@H](CCC(=O)O)[C@H]1CC[C@H]2[C@@H]3[C@H](O)C[C@@H]4C[C@H](O)CC[C@]4(C)[C@H]3C[C@H](O)[C@]12C	–	inactive
NCCc1ccn[nH]1	0.131% [at 18.6 µM] (inactive)	–
O=P(O)(O)OCC(O)CO (stereo not given)	-0.443% [at 46 µM] (inactive)	–
CCC1Nc2cc(Cl)c(S(N)(=O)=O)cc2S(=O)(=O)N1 (stereo not given)	0.483% [at 46 µM] (inactive)	–
O=C(/C=C/c1ccccc1)NCCO	0.0984% [at 46 µM] (inactive)	–

Compound	fluorescence, % of fluorescent control	outcome
CCC(C)N (stereo not given)	0.0962% (inactive)	–
CNC(=O)C(c1ccccc1)c1ccccc1	0.042% (inactive)	–
CCCOCCOCCOCCO	0.202% (inactive)	–
O=[Si]=O	-0.15% (inactive)	–
C=CCOc1c(Br)cc(C(C)(C)c2cc(Br)c(OCC=C)c(Br)c2)cc1Br	0.0293% [at 46 µM] (inactive)	–
CCCCOC(=O)[C@@H](C)Oc1ccc(Oc2ccc(C(F)(F)F)cn2)cc1	0.581% (inactive)	–
CCC(C)(CCC(C)C)C(=O)[O-].CCC(C)(CCC(C)C)C(=O)[O-].[Zn+2] (stereo not given)	0.0763% (inactive)	–
CC(=O)OCC(=O)[C@@]1(O)[C@H](OC(C)=O)C[C@H]2[C@@H]3CCC4=CC(=O)C=C[C@]4(C)[C@@]3(F)[C@@H](O)C[C@@]21C	-0.505% [at 46 µM] (inactive)	–
CC(C)COC(=O)COc1ccc(Cl)cc1Cl	-0.604% (inactive)	–
CC(=O)c1ccc(OCC(=O)N2CCCCC2)cc1	0.137% [at 46 µM] (inactive)	–
CN=C(NC#N)NCCSCc1csc(N=C(N)N)n1	0.0263% [at 46 µM] (inactive)	–
C[Si]1(C)N[Si](C)(C)N[Si](C)(C)N1	-0.0511% (inactive)	–
Cc1ccccc1C	0.331% [at 95.7 µM] (inactive)	–
O=c1cc(O)c(Cl)c[nH]1	-0.0076% [at 46 µM] (inactive)	–
CCC(CO)CO	0.249% (inactive)	–
COC(/C=C(\C)CCC=C(C)C)OC	-0.243% (inactive)	–
CC(C)(CO)[C@@H](O)C(=O)NCCCO	-0.251% [at 46 µM] (inactive)	–

experiment: qHTS assay to test for compound auto fluorescence at 535 nm (green) in HEK293 cells (AID 720680); details: green autofluorescence 485/535 nm; series mostly up to 91.3 µM; fluorescence, % of fluorescein: at the top concentration

Compound	fluorescence, % of fluorescein	outcome
CCOC(=O)C(C)(C)C	-0.119% (inactive)	–
CCCCC(CC)C(=O)OC(C)C (stereo not given)	0.0465% (inactive)	–
CCCCC[Si](OCC)(OCC)OCC	-0.0041% (inactive)	–
CCCCC(=O)N(C)C	-0.0149% (inactive)	–
C[CH2][Ge]([Cl])([CH2]C)[CH2]C	0.0083% [at 95.7 µM] (inactive)	–
Cc1nc([N+](=O)[O-])cn1-c1ccc([N+](=O)[O-])cc1	0.0808% [at 46 µM] (inactive)	–
Cc1cccc(Nc2ccncc2S(=O)(=O)NC(=O)NC(C)C)c1	-0.12% [at 18.6 µM] (inactive)	–
N#CCCOCCOCCC#N	-0.0875% (inactive)	–
CC(C)COC(=O)CCCCC(=O)OCC(C)C	0.0047% (inactive)	–
CCc1nccnc1C	0.0156% (inactive)	–
Cc1ncc([N+](=O)[O-])n1CC(O)CCl (stereo not given)	-0.0185% [at 18.6 µM] (inactive)	–
CCOc1ccc(NC(=O)OC(C)C)cc1OCC	0.0206% (inactive)	–
COc1cccc2sc(N)nc12	-0.117% (inactive)	–
C[C@H](CCC(=O)O)[C@H]1CC[C@H]2[C@@H]3[C@H](O)C[C@@H]4C[C@H](O)CC[C@]4(C)[C@H]3C[C@H](O)[C@]12C	–	inactive
NCCc1ccn[nH]1	-0.0168% [at 18.6 µM] (inactive)	–
O=P(O)(O)OCC(O)CO (stereo not given)	0.0753% [at 46 µM] (inactive)	–
CCC1Nc2cc(Cl)c(S(N)(=O)=O)cc2S(=O)(=O)N1 (stereo not given)	0.157% [at 46 µM] (inactive)	–
O=C(/C=C/c1ccccc1)NCCO	-0.0275% [at 46 µM] (inactive)	–

Compound	fluorescence, % of fluorescein	outcome
CCC(C)N (stereo not given)	0.065% (inactive)	–
CNC(=O)C(c1ccccc1)c1ccccc1	0.122% (inactive)	–
CCCOCCOCCOCCO	0.0101% (inactive)	–
O=[Si]=O	-0.0337% (inactive)	–
C=CCOc1c(Br)cc(C(C)(C)c2cc(Br)c(OCC=C)c(Br)c2)cc1Br	-0.0453% [at 46 µM] (inactive)	–
CCCCOC(=O)[C@@H](C)Oc1ccc(Oc2ccc(C(F)(F)F)cn2)cc1	-0.0907% (inactive)	–
CCC(C)(CCC(C)C)C(=O)[O-].CCC(C)(CCC(C)C)C(=O)[O-].[Zn+2] (stereo not given)	0.0059% (inactive)	–
CC(=O)OCC(=O)[C@@]1(O)[C@H](OC(C)=O)C[C@H]2[C@@H]3CCC4=CC(=O)C=C[C@]4(C)[C@@]3(F)[C@@H](O)C[C@@]21C	0.0219% [at 46 µM] (inactive)	–
CC(C)COC(=O)COc1ccc(Cl)cc1Cl	0.016% (inactive)	–
CC(=O)c1ccc(OCC(=O)N2CCCCC2)cc1	0.0216% [at 46 µM] (inactive)	–
CN=C(NC#N)NCCSCc1csc(N=C(N)N)n1	-0.0187% [at 46 µM] (inactive)	–
C[Si]1(C)N[Si](C)(C)N[Si](C)(C)N1	-0.193% (inactive)	–
Cc1ccccc1C	0.0522% [at 95.7 µM] (inactive)	–
O=c1cc(O)c(Cl)c[nH]1	0.135% [at 46 µM] (inactive)	–
CCC(CO)CO	-0.0049% (inactive)	–
COC(/C=C(\C)CCC=C(C)C)OC	-0.0477% (inactive)	–
CC(C)(CO)[C@@H](O)C(=O)NCCCO	0.103% [at 46 µM] (inactive)	–

experiment: qHTS assay to test for compound auto fluorescence at 460 nm (blue) in HEK293 cell free culture (AID 720681); details: cell-free medium, autofluorescence 405/460 nm (blue); series mostly up to 91.3 µM; fluorescence, % of fluorescent control: at the top concentration
How it was run: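 Compounds were added to cell-free DMEM with 10% FBS and fluorescence read directly. The blue channel used 405 nm excitation and 460 nm emission, with triamterene as the reference fluorophore.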

Compound	fluorescence, % of fluorescent control	outcome
CCOC(=O)C(C)(C)C	-0.069% (inactive)	–
CCCCC(CC)C(=O)OC(C)C (stereo not given)	0.106% (inactive)	–
CCCCC[Si](OCC)(OCC)OCC	0.149% (inactive)	–
CCCCC(=O)N(C)C	0.133% (inactive)	–
C[CH2][Ge]([Cl])([CH2]C)[CH2]C	-0.0063% [at 95.7 µM] (inactive)	–
Cc1nc([N+](=O)[O-])cn1-c1ccc([N+](=O)[O-])cc1	-0.128% [at 46 µM] (inactive)	–
Cc1cccc(Nc2ccncc2S(=O)(=O)NC(=O)NC(C)C)c1	-0.219% [at 18.6 µM] (inactive)	–
N#CCCOCCOCCC#N	0.0446% (inactive)	–
CC(C)COC(=O)CCCCC(=O)OCC(C)C	-0.0434% (inactive)	–
CCc1nccnc1C	0.153% (inactive)	–
Cc1ncc([N+](=O)[O-])n1CC(O)CCl (stereo not given)	-0.008% [at 18.6 µM] (inactive)	–
CCOc1ccc(NC(=O)OC(C)C)cc1OCC	0.0976% (inactive)	–
COc1cccc2sc(N)nc12	-0.147% (inactive)	–
C[C@H](CCC(=O)O)[C@H]1CC[C@H]2[C@@H]3[C@H](O)C[C@@H]4C[C@H](O)CC[C@]4(C)[C@H]3C[C@H](O)[C@]12C	–	inactive
NCCc1ccn[nH]1	-0.0158% [at 18.6 µM] (inactive)	–
O=P(O)(O)OCC(O)CO (stereo not given)	0.0265% [at 46 µM] (inactive)	–
CCC1Nc2cc(Cl)c(S(N)(=O)=O)cc2S(=O)(=O)N1 (stereo not given)	0.0225% [at 46 µM] (inactive)	–
O=C(/C=C/c1ccccc1)NCCO	-0.124% [at 46 µM] (inactive)	–

Compound	fluorescence, % of fluorescent control	outcome
CCC(C)N (stereo not given)	-0.0485% (inactive)	–
CNC(=O)C(c1ccccc1)c1ccccc1	0.0225% (inactive)	–
CCCOCCOCCOCCO	-0.0101% (inactive)	–
O=[Si]=O	-0.108% (inactive)	–
C=CCOc1c(Br)cc(C(C)(C)c2cc(Br)c(OCC=C)c(Br)c2)cc1Br	-0.0106% [at 46 µM] (inactive)	–
CCCCOC(=O)[C@@H](C)Oc1ccc(Oc2ccc(C(F)(F)F)cn2)cc1	0.381% (inactive)	–
CCC(C)(CCC(C)C)C(=O)[O-].CCC(C)(CCC(C)C)C(=O)[O-].[Zn+2] (stereo not given)	-0.182% (inactive)	–
CC(=O)OCC(=O)[C@@]1(O)[C@H](OC(C)=O)C[C@H]2[C@@H]3CCC4=CC(=O)C=C[C@]4(C)[C@@]3(F)[C@@H](O)C[C@@]21C	0.15% [at 46 µM] (inactive)	–
CC(C)COC(=O)COc1ccc(Cl)cc1Cl	-0.151% (inactive)	–
CC(=O)c1ccc(OCC(=O)N2CCCCC2)cc1	0.0812% [at 46 µM] (inactive)	–
CN=C(NC#N)NCCSCc1csc(N=C(N)N)n1	0.0016% [at 46 µM] (inactive)	–
C[Si]1(C)N[Si](C)(C)N[Si](C)(C)N1	-0.292% (inactive)	–
Cc1ccccc1C	-0.227% [at 95.7 µM] (inactive)	–
O=c1cc(O)c(Cl)c[nH]1	-0.0732% [at 46 µM] (inactive)	–
CCC(CO)CO	0.0096% (inactive)	–
COC(/C=C(\C)CCC=C(C)C)OC	-0.0039% (inactive)	–
CC(C)(CO)[C@@H](O)C(=O)NCCCO	0.0411% [at 46 µM] (inactive)	–
